# Laboratory results: PubChem BioAssay (NCI)
# This is part of a sample that, as a whole, favours compounds with a hit. Of some 79,000 tested, about 15% had one in any assay. Unmarked numbers belong to inactive results. Activity calls are given as the source filed them. No stated cut-off is given here; in the data, active means growth inhibition above about 70%; inactive means the rest.
# Experiments:
# [1] = NCI Yeast Anticancer Drug Screen. Data for the wt1 strain (AID 149);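 further: 0% = growth of vehicle-treated wt1 cultures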; conditions: S. cerevisiae wt1 strain (SPY 50644) growth inhibition, stronger effect = higher value
# Procedure, shortened: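 Readout: yeast growth inhibition, normalised to vehicle controls, in the wt1 strain exposed to test compounds.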
# [2] = NCI Yeast Anticancer Drug Screen. Data for the rad50EPP+ strain (AID 151);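 further: 0% = growth of vehicle-treated control cultures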; conditions: S. cerevisiae rad50 mutant strain, stronger effect = higher value
# Procedure, shortened: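 Strain rad50EPP+; compound exposure; % growth inhibition vs vehicle.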
# [3] = NCI Yeast Anticancer Drug Screen. Data for the mgt1 strain (AID 153); conditions: S. cerevisiae mgt1 mutant growth inhibition, stronger effect = higher value
# Procedure, shortened: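 Read-out: yeast growth inhibition vs vehicle control. Strain mgt1, drawn from a panel altered in DNA damage repair or cell cycle control.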
# [4] = NCI Yeast Anticancer Drug Screen. Data for the rad50 strain (AID 155);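 further: 0% = growth of vehicle-only cultures of the same strain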; conditions: S. cerevisiae rad50 strain growth inhibition, stronger effect = higher value
# Procedure, shortened: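 Compounds were tested on a yeast strain with an engineered DNA damage repair alteration; the reported value is growth inhibition normalised to vehicle treatment.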
# [5] = NCI Yeast Anticancer Drug Screen. Data for the mec2-1 strain (AID 157); conditions: S. cerevisiae mec2-1 strain, stronger effect = higher value
# Procedure, shortened: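 Cells of the genetically defined mec2-1 yeast strain are incubated with test compound. Inhibition of growth is calculated against vehicle-treated controls.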
# [6] = NCI Yeast Anticancer Drug Screen. Data for the rad14 strain (AID 159);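 further: 0% = growth of vehicle-treated control cultures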; conditions: S. cerevisiae rad14 strain growth inhibition, stronger effect = higher value
# Procedure, shortened: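 Compound-treated yeast with a defined DNA-repair lesion; growth inhibition normalised to vehicle-treated cultures.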
# [7] = NCI Yeast Anticancer Drug Screen. Data for the sgs1 mgt1 strain (AID 161);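 further: 0% = growth of cultures given vehicle only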; conditions: S. cerevisiae sgs1 mgt1 strain, stronger effect = higher value
# Procedure, shortened: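 Read-out: growth inhibition vs vehicle controls. Cells: mutant yeast strain deficient in DNA damage repair.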
# [8] = NCI Yeast Anticancer Drug Screen. Data for the CLN2oe strain (AID 163);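 further: 0% = growth of vehicle-only control cultures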; conditions: S. cerevisiae CLN2oe strain, stronger effect = higher value
# Procedure, shortened: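 Strain altered in cell-cycle control, incubated with compound; growth compared to solvent-treated controls.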
# [9] = NCI Yeast Anticancer Drug Screen. Data for the bub3 strain (AID 167); conditions: S. cerevisiae bub3 mutant strain, stronger effect = higher value
# Procedure, shortened: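 Growth of a checkpoint-deficient yeast mutant is measured after compound exposure. Values represent inhibition relative to vehicle.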
# [10] = NCI Yeast Anticancer Drug Screen. Data for the wt2 strain (AID 169);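 further: 0% = growth of vehicle-treated yeast cultures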; conditions: S. cerevisiae wt2 strain growth inhibition, stronger effect = higher value
# Procedure, shortened: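 Steps: yeast strain treated with compound; growth recorded; inhibition calculated relative to cultures given vehicle alone.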
# [11] = NCI Yeast Anticancer Drug Screen. Data for the mlh1 strain (AID 171);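 further: 0% = growth of vehicle-treated control cultures of the same strain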; conditions: S. cerevisiae mlh1 strain growth inhibition, stronger effect = higher value
# Procedure, shortened: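 Yeast screen: mutant strain plus compound, growth scored against vehicle control wells.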
# [12] = NCI Yeast Anticancer Drug Screen. Data for the sgs1 strain (AID 173);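 further: 0% = growth of vehicle-only control cultures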; conditions: S. cerevisiae sgs1 mutant, stronger effect = higher value
# Procedure, shortened: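 Inhibition of yeast growth served as the measure. The mutant strain was treated with each compound, and growth was normalised to cultures receiving vehicle alone.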
# [13] = NCI Yeast Anticancer Drug Screen. Data for the mlh1 rad18 strain (AID 175); conditions: S. cerevisiae mlh1 rad18 strain growth inhibition, stronger effect = higher value
# Procedure, shortened: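 Compound-treated yeast growth, normalised to vehicle controls. Strain bears defined DNA repair mutations.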
# [14] = NCI Yeast Anticancer Drug Screen. Data for the rad18 strain (AID 177); conditions: S. cerevisiae rad18 mutant growth inhibition, stronger effect = higher value
# Procedure, shortened: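 Inhibition values reflect reduced yeast growth compared with vehicle-treated controls, using a strain engineered with a DNA damage repair defect.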
# [15] = NCI Yeast Anticancer Drug Screen. Data for the cln2 rad14 strain (AID 165);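 further: 0% = growth equal to vehicle treated cultures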; conditions: S. cerevisiae cln2 rad14 strain, stronger effect = higher value
# Procedure, shortened: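 The screen exposed genetically defined yeast (cln2 rad14) to test compounds and scored growth inhibition relative to vehicle-treated controls.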
# [16] = at 5.0 µM (retest, dose inferred, filed as 0.5)
# [17] = at 50.0 µM (retest, dose inferred, filed as 5.0)
structure (smiles),measurement,setting,value
c1cc2ccc3cc4ncccc4c4ccc(c1)c2c34,growth inhibition,[1]; at 1.2 µM,-2%
same,growth inhibition,[1]; at 3.7 µM,3%
same,growth inhibition,[1]; at 11.0 µM,9%
same,growth inhibition,[1]; at 33.0 µM,54%
same,growth inhibition,[1]; at 100.0 µM,75% (active)
same,growth inhibition,[2]; at 1.2 µM,8%
same,growth inhibition,[2]; at 3.7 µM,35%
same,growth inhibition,[2]; at 11.0 µM,73% (active)
same,growth inhibition,[2]; at 33.0 µM,92% (active)
same,growth inhibition,[2]; at 100.0 µM,92% (active)
same,growth inhibition,[3]; at 1.2 µM,-2%
same,growth inhibition,[3]; at 3.7 µM,-1%
same,growth inhibition,[3]; at 11.0 µM,11%
same,growth inhibition,[3]; at 33.0 µM,76% (active)
same,growth inhibition,[3]; at 100.0 µM,84% (active)
same,growth inhibition,[4]; at 1.2 µM,2%
same,growth inhibition,[4]; at 3.7 µM,13%
same,growth inhibition,[4]; [16],74% (active)
same,growth inhibition,[4]; at 11.0 µM,70% (active)
same,growth inhibition,[4]; at 33.0 µM,93% (active)
same,growth inhibition,[4]; [17],96% (active)
same,growth inhibition,[4]; at 50.0 µM,97.9% (active)
same,growth inhibition,[4]; at 100.0 µM,93% (active)
same,growth inhibition,[5]; at 1.2 µM,-2%
same,growth inhibition,[5]; at 3.7 µM,1%
same,growth inhibition,[5]; [16],23%
same,growth inhibition,[5]; at 11.0 µM,13%
same,growth inhibition,[5]; at 33.0 µM,65%
same,growth inhibition,[5]; [17],97% (active)
same,growth inhibition,[5]; at 50.0 µM,97.5% (active)
same,growth inhibition,[5]; at 100.0 µM,82% (active)
same,growth inhibition,[6]; at 1.2 µM,1%
same,growth inhibition,[6]; at 3.7 µM,7%
same,growth inhibition,[6]; at 11.0 µM,20%
same,growth inhibition,[6]; at 33.0 µM,68%
same,growth inhibition,[6]; at 100.0 µM,79% (active)
same,growth inhibition,[7]; [16],34%
same,growth inhibition,[7]; [17],93% (active)
same,growth inhibition,[7]; at 50.0 µM,98.2% (active)
same,growth inhibition,[8]; at 1.2 µM,-3%
same,growth inhibition,[8]; at 3.7 µM,-3%
same,growth inhibition,[8]; at 11.0 µM,1%
same,growth inhibition,[8]; at 33.0 µM,21%
same,growth inhibition,[8]; at 100.0 µM,65%
same,growth inhibition,[9]; at 1.2 µM,-2%
same,growth inhibition,[9]; at 3.7 µM,1%
same,growth inhibition,[9]; [16],27%
same,growth inhibition,[9]; at 11.0 µM,36%
same,growth inhibition,[9]; at 33.0 µM,84% (active)
same,growth inhibition,[9]; [17],96% (active)
same,growth inhibition,[9]; at 50.0 µM,98.9% (active)
same,growth inhibition,[9]; at 100.0 µM,90% (active)
same,growth inhibition,[10]; at 1.2 µM,0%
same,growth inhibition,[10]; at 3.7 µM,0%
same,growth inhibition,[10]; at 11.0 µM,15%
same,growth inhibition,[10]; at 33.0 µM,53%
same,growth inhibition,[10]; at 100.0 µM,85% (active)
same,growth inhibition,[11]; at 1.2 µM,-2%
same,growth inhibition,[11]; at 3.7 µM,0%
same,growth inhibition,[11]; at 11.0 µM,22%
same,growth inhibition,[11]; at 33.0 µM,83% (active)
same,growth inhibition,[11]; at 100.0 µM,88% (active)
same,growth inhibition,[12]; at 1.2 µM,-2%
same,growth inhibition,[12]; at 3.7 µM,0%
same,growth inhibition,[12]; at 11.0 µM,25%
same,growth inhibition,[12]; at 33.0 µM,83% (active)
same,growth inhibition,[12]; at 100.0 µM,85% (active)
same,growth inhibition,[13]; [16],32%
same,growth inhibition,[13]; [17],97% (active)
same,growth inhibition,[13]; at 50.0 µM,97.8% (active)
same,growth inhibition,[14]; at 1.2 µM,4%
same,growth inhibition,[14]; at 3.7 µM,7%
same,growth inhibition,[14]; at 11.0 µM,35%
same,growth inhibition,[14]; at 33.0 µM,87% (active)
same,growth inhibition,[14]; at 100.0 µM,90% (active)
CCOC(=O)/C(O)=C(/C=N/C(=S)Nc1c(CC)cccc1CC)C(=O)OCC,growth inhibition,[1]; at 1.2 µM,-31%
same,growth inhibition,[1]; at 3.7 µM,-7%
same,growth inhibition,[1]; at 11.0 µM,2%
same,growth inhibition,[1]; at 33.0 µM,21%
same,growth inhibition,[1]; at 100.0 µM,33%
same,growth inhibition,[2]; at 1.2 µM,-3%
same,growth inhibition,[2]; at 3.7 µM,-1%
same,growth inhibition,[2]; at 11.0 µM,-5%
same,growth inhibition,[2]; at 33.0 µM,-3%
same,growth inhibition,[2]; at 100.0 µM,-7%
same,growth inhibition,[3]; at 1.2 µM,-7%
same,growth inhibition,[3]; at 3.7 µM,-6%
same,growth inhibition,[3]; at 11.0 µM,0%
same,growth inhibition,[3]; at 33.0 µM,20%
same,growth inhibition,[3]; at 100.0 µM,35%
same,growth inhibition,[4]; at 1.2 µM,-6%
same,growth inhibition,[4]; at 3.7 µM,-3%
same,growth inhibition,[4]; [16],7%
same,growth inhibition,[4]; at 11.0 µM,11%
same,growth inhibition,[4]; at 33.0 µM,36%
same,growth inhibition,[4]; [17],65%
same,growth inhibition,[4]; at 50.0 µM,65.3%
same,growth inhibition,[4]; at 100.0 µM,47%
same,growth inhibition,[5]; at 1.2 µM,-10%
same,growth inhibition,[5]; at 3.7 µM,-5%
same,growth inhibition,[5]; [16],3%
same,growth inhibition,[5]; at 11.0 µM,10%
same,growth inhibition,[5]; at 33.0 µM,27%
same,growth inhibition,[5]; [17],34%
same,growth inhibition,[5]; at 50.0 µM,24.6%
same,growth inhibition,[5]; at 100.0 µM,36%
same,growth inhibition,[6]; at 1.2 µM,-7%
same,growth inhibition,[6]; at 3.7 µM,-7%
same,growth inhibition,[6]; at 11.0 µM,-2%
same,growth inhibition,[6]; at 33.0 µM,20%
same,growth inhibition,[6]; at 100.0 µM,38%
same,growth inhibition,[7]; [16],-4%
same,growth inhibition,[7]; [17],10%
same,growth inhibition,[7]; at 50.0 µM,51.3%
same,growth inhibition,[8]; at 1.2 µM,-16%
same,growth inhibition,[8]; at 3.7 µM,-23%
same,growth inhibition,[8]; at 11.0 µM,-19%
same,growth inhibition,[8]; at 33.0 µM,-1%
same,growth inhibition,[8]; at 100.0 µM,29%
same,growth inhibition,[15]; [16],-1%
same,growth inhibition,[15]; [17],25%
same,growth inhibition,[15]; at 50.0 µM,35.2%
same,growth inhibition,[9]; at 1.2 µM,-9%
same,growth inhibition,[9]; at 3.7 µM,-10%
same,growth inhibition,[9]; [16],-20%
same,growth inhibition,[9]; at 11.0 µM,-5%
same,growth inhibition,[9]; at 33.0 µM,12%
same,growth inhibition,[9]; [17],49%
same,growth inhibition,[9]; at 50.0 µM,67%
same,growth inhibition,[9]; at 100.0 µM,31%
same,growth inhibition,[10]; at 1.2 µM,-7%
same,growth inhibition,[10]; at 3.7 µM,-6%
same,growth inhibition,[10]; at 11.0 µM,-1%
same,growth inhibition,[10]; at 33.0 µM,23%
same,growth inhibition,[10]; at 100.0 µM,40%
same,growth inhibition,[12]; at 1.2 µM,-8%
same,growth inhibition,[12]; at 3.7 µM,3%
same,growth inhibition,[12]; at 11.0 µM,17%
same,growth inhibition,[12]; at 33.0 µM,42%
same,growth inhibition,[12]; at 100.0 µM,53%
same,growth inhibition,[13]; [16],-8%
same,growth inhibition,[13]; [17],36%
same,growth inhibition,[13]; at 50.0 µM,59.9%
same,growth inhibition,[14]; at 1.2 µM,-4%
same,growth inhibition,[14]; at 3.7 µM,-8%
same,growth inhibition,[14]; at 11.0 µM,8%
same,growth inhibition,[14]; at 33.0 µM,46%
same,growth inhibition,[14]; at 100.0 µM,62%
